Data published in PubChem BioAssay (EPA / NIEHS).
Values joined by “and” are separate entries in the source; they are usually repeats but may differ in a detail not shown here. Equal values may be shown once. Results filed as inconclusive are left out. Some compounds were tested as several samples or in several runs, with calls that do not always agree. Active and inactive are the calls of the source. Rule for the calls, unless noted: active = hit-call score of the fitted dose curve at least 0.9, where 1 is the maximum; inactive = score below 0.9.

Key:
[1] = CCTE_Mundy_HCI_Cortical_Synap_Neur_Matur_CellBodySpotCount: CCTE's Synaptogenesis and Neurite Maturation Assay in rat cortical cells for Cell Body Spot Count, Mundy Lab (AID 2284223)
Outline: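 Primary rat cortical cultures, AraC added at DIV 5; dosed DIV 7 through DIV 12 […]. Fixed, stained for MAP2 and synaptophysin with Hoechst; cell body-associated synaptophysin puncta per neuron counted by high-content imaging, loss vs DMSO.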

[2] = CCTE_Mundy_HCI_Cortical_NOG_BPCount: CCTE's Neurite Outgrowth Assay in rat cortical cells for Branch Point Count, Mundy Lab (AID 2284237);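 for AC50: branch points counted about two days after chemical exposure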
Outline: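 Measured 50.33 h after dosing, this morphology endpoint uses rat primary cortical cultures labelled for betaIII-tubulin. Branch points are quantified by high-content imaging, with DMSO as negative control and baseline.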

[3] = CCTE_Mundy_HCI_hNP1_Casp3_7: CCTE's Caspase-Glo 3/7 Assay in human neuroprogenitor cells for Apoptosis, Mundy Lab (AID 2284240)
Outline: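 Neuroepithelial-lineage stem cells from WA09 embryonic cells were treated with chemicals after 40–44 h of culture. Twenty-four hours later, caspase-3/7 activation was detected luminescently after a 30 min room-temperature reagent step, with DMSO as baseline.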

[4] = CCTE_Mundy_HCI_hNP1_Pro_ResponderAvgInten: CCTE's Proliferation Assay in human neuroprogenitor cells, Mundy Lab (AID 2284224; active = hit-call score of the fitted dose curve at least 0.9, where 1 is the maximum;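 note: human neural progenitor cells hNP1 derived from WA09 embryonic stem cells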)
Outline: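 Human neuroprogenitors (hNP1, WA09 lineage) receive test chemical after 40 to 44 hours of attachment. A four-hour BrdU pulse begins twenty hours later, followed by fixation and high content imaging; signal is referenced to DMSO controls.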

[5] = CCTE_Mundy_HCI_Cortical_NOG_NeuronCount: CCTE's Neurite Outgrowth Assay in rat cortical cells for Neuron Count, Mundy Lab (AID 2284236; active = hit-call score of the fitted dose curve at least 0.9, where 1 is the maximum;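 note: neurons counted by imaging betaIII-tubulin and Hoechst stained cortical cells; cells exposed to compound for about 48 hours before fixation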)
Outline: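 Read-out: neuron number by high-content imaging of betaIII-tubulin (Alexa Fluor-488) and Hoechst-labelled rat primary cortical cells.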

[6] = CCTE_Mundy_HCI_hNP1_CellTiter: CCTE's Cell Titer-Glo 2 Assay in human neuroprogenitor cells for Viability, Mundy Lab (AID 2284241; active = hit-call score of the fitted dose curve at least 0.9, where 1 is the maximum;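 for AC50: a hit is a drop in ATP luminescence versus DMSO meaning reduced viability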)
Outline: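 Measures ATP content in human neural progenitors derived from WA09 embryonic cells. Read-out at 26.5 hours after dosing, with DMSO serving as the negative control and baseline.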

[7] = CCTE_Mundy_HCI_Cortical_Synap_Neur_Matur_NeuronCount: CCTE's Synaptogenesis and Neurite Maturation Assay in rat cortical cells for Neuron Count, Mundy Lab (AID 2284242; active = hit-call score of the fitted dose curve at least 0.9, where 1 is the maximum;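 for AC50: neuron number from Hoechst nuclei and MAP2 staining by high-content imaging; hits reduce neuron count versus DMSO baseline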)
Outline: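 Rat cortical cultures; AraC DIV 5; chemical dosing + media change DIV 7 to DIV 12 (288.33 h readout). Fix, Hoechst, anti-MAP2/anti-synaptophysin immunostain; HCI neuron count vs DMSO baseline.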

[8] = UKN4_HCS_LUHMES_cell_viability: Viability Assessment in the University of Konstanz (UKN) Leist Lab Neurite Outgrowth Assay in human LUHMES cells (UKN4) (AID 2284232)
Outline: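 Day-2 differentiated LUHMES, 30000 cells/well, dosed ~30 min–2 h post-seeding; 24 h treatment incl. staining; Hoechst H-33342 + calcein-AM at 23.5 h; HCS imaging; DMSO-normalized, bidirectional fit.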

[9] = BSK_BT_PBMCCytotoxicity: PBMC Cytotoxicity Assessment in the BioMAP Diversity Plus: BT Assay (AID 2284225); conditions: primary human B cells with PBMC;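 note: PBMC viability measured by Alamar Blue dye reduction fluorescence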
Outline: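 Primary human co-culture of B cells and PBMC, pre-dosed 1 h then activated with SEB and TSST-1. Cytotoxicity is taken from Alamar Blue dye reduction, added for 6 h at the end of a 90 h incubation.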

[10] = read-out: Secreted IgG (sIgG), gene 3500; test: BSK_BT_sIgG: BioMAP Diversity Plus: BT Assay for Secreted IgG (sIgG) Biomarker Activity (AID 2284226); conditions: primary human B cells with PBMC
Outline: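 Human B cell/PBMC co-culture; compound exposure 24 h; sIgG by ELISA; gain-of-signal fit vs DMSO baseline.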

[11] = BSK_BT_Bcell_Proliferation: Viability Assessment in the BioMAP Diversity Plus: BT Assay for B cell Proliferation (AID 2284227); conditions: primary human B cells with PBMC
Outline: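 Human B cells co-cultured with PBMC were dosed with test chemicals and relative cell number was quantified by SRB staining at 72 h. Cells were fixed in 10% TCA, stained with 0.1% SRB and read at 560 nm. Activity was fitted in the positive direction against DMSO.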

[12] = read-out: Interleukin 6 (IL6), IL6 (gene 3569); test: BSK_BT_xIL6: BioMAP Diversity Plus: BT Assay for Interleukin 6 (IL6) Biomarker Activity (AID 2284228); conditions: primary human B cells with PBMC
Outline: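 Human B cell/PBMC co-culture; secreted IL-6 quantified by Luminex xMAP 24 h after chemical dosing, fitted relative to DMSO. Parallel PBMC viability by Alamar Blue after 1 h pretreatment, 20 ng/mL SEB and TSST-1, 90 h incubation.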

[13] = read-out: Interleukin 17A (IL17A), IL17A (gene 3605); test: BSK_BT_xIL17A: BioMAP Diversity Plus: BT Assay for Interleukin 17A (IL17A) Biomarker Activity (AID 2284229); conditions: primary human B cells with PBMC
Outline: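 Co-culture of human B cells and PBMC, dosed for 24 h in 96-well format. Secreted IL-17A measured with Luminex xMAP; gain-direction fitting against DMSO as baseline.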

[14] = read-out: Tumor necrosis factor (Homo sapiens) (UniProt P01375); test: BSK_BT_xTNFa: BioMAP Diversity Plus: BT Assay for Tumor necrosis factor alpha (TNF-alpha) Biomarker Activity (AID 2284230); conditions: primary human B cells with PBMC
Outline: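 B cells with PBMC in co-culture, dosed and sampled at 24 h; secreted TNF-alpha measured by Luminex xMAP bead assay. Activity fitted in the gain direction against DMSO as negative control and baseline.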

[15] = read-out: Vascular cell adhesion molecule 1 (VCAM1), VCAM1 (gene 7412); test: BSK_MyoF_VCAM1: BioMAP Diversity Plus: MyoF Assay for Vascular cell adhesion molecule 1 (VCAM1) Biomarker Activity (AID 2284231); conditions: primary human lung fibroblasts
Outline: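 Primary human lung fibroblasts (BioMAP MyoF system) dosed with chemical, VCAM-1 measured by ELISA 24 hours later. Fitted in the positive direction against DMSO; parallel SRB staining assessed cytotoxicity.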

[16] = read-out: Collagen I, COL1A1 (gene 1277); test: BSK_MyoF_CollagenI: BioMAP Diversity Plus: MyoF Assay for Collagen I Biomarker Activity (AID 2284238); conditions: primary human lung fibroblasts
Outline: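 Primary human lung fibroblasts (MyoF system) treated 24 h; Collagen I quantified by ELISA and fitted in positive direction against DMSO. Parallel SRB total-protein staining assessed overt cytotoxicity.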

[17] = read-out: Collagen III, COL3A1 (gene 1281); test: BSK_MyoF_CollagenIII: BioMAP Diversity Plus: MyoF Assay for Collagen III Biomarker Activity (AID 2284239); conditions: primary human lung fibroblasts
Outline: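 Primary human lung fibroblasts (BioMAP MyoF system) exposed 24 h. Collagen III measured by ELISA; positive-direction fit relative to DMSO.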

[18] = read-out: Interleukin 17F (IL17F), IL17F (gene 112744); test: BSK_BT_xIL17F: BioMAP Diversity Plus: BT Assay for Interleukin 17F (IL17F) Biomarker Activity (AID 2284243); conditions: primary human B cells with PBMC
Outline: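 Human PBMC co-cultured with B cells, compound exposure 24 h; secreted IL-17F quantified by Luminex xMAP, referenced to DMSO control. PBMC viability measured in parallel by Alamar Blue reduction.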

[19] = TAMU_HCS_1.5hr_SingleDonor1434_Cytotoxicity: Cytotoxicity Assessment using High-content Screening (HCS) Fluorescent Imaging for the Texas A&M University (TAMU) 1.5-hr Human Induced Pluripotent Stem Cell (iPSC)-derived Cardiotoxicity Assay (AID 2284234; active = hit-call score of the fitted dose curve at least 0.9, where 1 is the maximum)
Outline: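 Nuclear counts from Hoechst 33342 imaging define cytotoxicity here, with EC10 (10% cell-count loss relative to DMSO) as point of departure. iPSC cardiomyocytes received 0.2-100 uM test chemical in 0.5% DMSO for 1.5 h at 37 C.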

[20] = TAMU_PeakParms_SingleDonor1434_QT: Texas A&M University (TAMU) 1.5-hr Human Induced Pluripotent Stem Cell (iPSC)-derived Cardiomyocytes Calcium (Ca+2) Flux Assay for Cardiotoxicity: QT (decay-rise ratio) (AID 2284235; active = hit-call score of the fitted dose curve at least 0.9, where 1 is the maximum)
Outline: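 Decay/rise ratio of calcium-flux fluorescence scored after 90 min exposure (37C) of donor 1434 iPSC cardiomyocytes to 0.2–100 uM (0.5% DMSO). Beat-cessation and severe-notch points removed; POD is EC05, a 5% rise over DMSO.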

Measured: AC50

Tumor necrosis factor (Homo sapiens), sequence (P01375 whole entry, looked up): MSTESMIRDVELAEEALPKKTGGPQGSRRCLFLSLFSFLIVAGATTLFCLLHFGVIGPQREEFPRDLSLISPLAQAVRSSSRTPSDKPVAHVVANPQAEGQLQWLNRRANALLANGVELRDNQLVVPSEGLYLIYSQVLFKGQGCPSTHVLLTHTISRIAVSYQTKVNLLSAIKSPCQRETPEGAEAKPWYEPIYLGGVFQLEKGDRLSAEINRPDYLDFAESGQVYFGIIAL

C[N+]1(C)CCCCC1
inactive: [1] | [2] | [3]

CCOP(=S)(Oc1cnc(C(C)(C)C)nc1)OC(C)C (configuration not stated)
active: [1] 14.6 µM | [4] 77.6 µM | [5] 28 µM | [2] 22.8 µM | [3] 91.4 µM | [7] 20.1 µM
inactive: [1] | [4] | [5] | [2] | [3] | [6] | [7]

CCOP(=O)(OCC)Oc1cc(C)nc(C(C)C)n1
inactive: [1] | [4] | [5] | [2] | [3] | [6]

CC1=NNC(=O)N(/N=C/c2cccnc2)C1
inactive: [1] | [5] | [2] | [3]

CC[C@H](C)[C@H]1O[C@]2(C=C[C@@H]1C)C[C@@H]1C[C@@H](C/C=C(\C)[C@@H](O[C@H]3C[C@H](OC)[C@@H](O[C@H]4C[C@H](OC)[C@@H](NC)[C@H](C)O4)[C@H](C)O3)[C@@H](C)/C=C/C=C3\CO[C@@H]4[C@H](O)C(C)=C[C@@H](C(=O)O1)[C@]34O)O2
active: [1] 1.12 µM and 1.1 µM | [8] 1.76 µM | [5] 1.23 µM and 1.7 µM | [2] 883 nM and 1.53 µM | [3] 14.3 µM and 3.62 µM | [6] 1.3 µM | [7] 672 nM and 1.14 µM
inactive: [4]

CCCSP(=O)(OCC)Oc1ccc(Br)cc1Cl (configuration not stated)
inactive: [1] | [5] | [2] | [3] | [6] | [7]

CC(C)N(C(=O)SCC(Cl)=C(Cl)Cl)C(C)C
active: [1] 24.1 µM | [8] 19.3 µM | [7] 24.6 µM
inactive: [5] | [2] | [3] | [6]

CCOP(=S)(OCC)SCCSCC
inactive: [1] | [4] | [2] | [3] | [7]

CCOC(=O)CC(SP(=O)(OC)OC)C(=O)OCC (configuration not stated)
inactive: [1] | [8] | [2] | [3] | [6]

COP(=O)(NC(C)=O)SC (configuration not stated)
inactive: [1] | [2] | [3] | [6] | [7]

CN(C)[C@@H]1C(=O)C(C(N)=O)=C(O)[C@@]2(O)C(=O)C3=C(O)c4c(O)cccc4[C@@](C)(O)[C@H]3[C@H](O)[C@@H]12
active: [1] 50 µM | [4] 90.6 µM | [5] 76.9 µM | [3] 25.2 µM | [7] 86.1 µM
not listed: [8] | [19] | [20]
inactive: all other assays above

CCOP(=O)(NC(C)C)Oc1ccc(SC)c(C)c1 (configuration not stated)
active: [6] 51 µM
inactive: [1] | [4] | [5] | [2] | [3] | [7]

CCOP(=S)(OCC)Oc1ccc([N+](=O)[O-])cc1
inactive: [1] | [19] | [20] | [3] | [7]
active: [2] 24.7 µM

CCOP(=S)(OCC)OC(Cl)C(Cl)(Cl)Cl (configuration not stated)
active: [1] 16.7 µM | [4] 50 µM and 75.1 µM | [5] 50 µM and 21.7 µM | [2] 50 µM and 28.7 µM | [3] 50.5 µM | [6] 78.1 µM and 88.7 µM | [7] 21.8 µM
inactive: [1] | [3] | [7]
